This assay in a line: cell-free HIV fusion peptide-binding blockers – biochemical, uHTS, fluorescence dequenching, primary screen (AID 1986). The settings on record: 30 min, stronger effect = higher value.
[1] abbreviates: measured here: repeat confirmation average inhibition, at 18.6 µM.

The campaign covered roughly 290,000 compounds. About 890 (0.31%) were called active. This is one part of a sample in which actives are shown more often than they occur. No stated cut-off is given here; in the data, active means inhibition mostly above about 52% (no sharp cut-off); inactive means mostly below about 76%.

Regarding `CCc1nnc(NS(=O)(=O)c2ccc(NC(=S)NC(=O)/C=C/c3ccc(OC)cc3)cc2)s1`, where the note is “at 20 µM”, the inhibition was 34.6% (inactive).
In the case of `COc1c(O)cc2c(c1O)C(=O)CC(c1ccccc1)O2` (configuration not stated), the inhibition (at 20 µM) is -1.5% (inactive).
Take `COc1cc(C(C)=O)ccc1COc1ccc(C(=O)O)cc1OC`: the inhibition (at 20 µM) was 2.1% (inactive).
On to `Cc1ccc(NC(=O)COC(=O)Cn2cnc3c2c(=O)n(C)c(=O)n3C)c(Cl)c1`, for which the inhibition (at 20 µM) is 1.4% (inactive).
In the case of `O=C(OCCN1C(=O)c2cccc3c(N4CCOCC4)ccc(c23)C1=O)c1cc(Cl)cc(Cl)c1`, the inhibition (at 20 µM) was 88.8% (active).
Take `CCCn1nc([N+](=O)[O-])c(C(C#N)c2nc3ccccc3s2)c(Cl)c1=O` (configuration not stated): the inhibition runs as follows: (at 20 µM) 52.4% (inactive); under setting [1], 39.3%.
Take `O=C(COc1ncnc2ccccc12)Nc1cccc([N+](=O)[O-])c1`: where the note is “at 20 µM”, the inhibition was 0.9% (inactive).
`C=CCN(C(=O)CN1CCCCC1)c1nc(-c2ccccc2)cs1`: the inhibition (at 20 µM) was -1.5% (inactive).
`CCN1C(=O)/C(=C\c2cn(-c3ccccc3)nc2-c2cccnc2)SC1=S`: for the setting “at 20 µM”, the inhibition was 3.5% (inactive).
The same measure, in the same setting: for `Oc1ccccc1/C=N/n1c(-c2ccccc2)n[nH]c1=S` the value was 0.3% (inactive).
As to `Cc1[nH]n(-c2ncc(-c3ccccc3)s2)c(=O)c1C(c1ccc(Br)cc1)C(C#N)C#N` (configuration not stated), the inhibition (at 20 µM) was 57.3% (inactive) and the inhibition under setting [1] turned out to be 40.9%.
As to `CCOc1cccc(-c2nnc(SCC(=O)Nc3ccc(OC)c(OC)c3)n2N)c1`, under “at 20 µM”, the inhibition is -0.9% (inactive).
Still for that read-out and setting: the figure for `C/C(O)=C/c1nc2ccccc2[nH]c1=O` is 0.1% (inactive); for `COc1cc(/C=C2\C(=N)N3N=C(S(C)(=O)=O)SC3=NC2=O)ccc1OS(=O)(=O)c1ccc(C)cc1` it is 76.5% (active); for `CCc1cccc(NC(=O)CCS(=O)(=O)c2cc3c(cc2C)NC(=O)CO3)c1` it is 0.8% (inactive).
Regarding `COc1cccc(NC(=O)Cn2nnc(C(=O)Nc3cc(Cl)ccc3OC)c2N)c1`, the inhibition (at 20 µM) was 1.3% (inactive).
Consider `CC(/C=C1\SC(=S)N(NS(=O)(=O)c2ccc(C)cc2)C1=O)=C\c1ccccc1`, for which the inhibition (at 20 µM) is 56.5% (active).
For the molecule `O=C(NCc1ccco1)C12CN(Cc3ccccc3)CC1C(c1cccc([N+](=O)[O-])c1)=NO2` (configuration not stated), where the note is “at 20 µM”, the inhibition was 0.7% (inactive).
For the molecule `O=C1NC(=S)S/C1=C\c1cc2ccccc2nc1N1CCCCC1`, the inhibition (at 20 µM) is 63.6% (inactive) and the inhibition under setting [1] stood at 28.2%.
Turning to `COc1ccc2c(CC(=O)Nc3ccc(N4CCOCC4)cc3)coc2c1`, the inhibition (at 20 µM) was -1.8% (inactive).
Consider `Cc1cc(CSc2ccccc2)ccc1NC(=O)c1ccc(Cl)c([N+](=O)[O-])c1`, for which, for the setting “at 20 µM”, the inhibition was 1.8% (inactive).
The same measure, in the same setting: the figure for `CCN1C(=O)/C(=C\N2CCCc3ccccc32)SC1=S` is 3.7% (inactive); for `COC(=O)CN1C(=S)N(c2ccc(OC)cc2)C(=O)/C1=C/c1ccc(N2CCOCC2)cc1` it is 73.4% (active); for `Cc1nnsc1-c1nc2ccccc2[nH]1` it is -1.6% (inactive).
Turning to `Nc1c(C2=NCCO2)nnn1Cc1ccccc1`, the inhibition (at 20 µM) was -0.3% (inactive).
For the molecule `COc1cc(-c2cc(=O)c3ccccc3o2)ccc1O`, where the note is “at 20 µM”, the inhibition is -1.9% (inactive).
With `O=C(CN1C(=O)/C(=C\c2cccs2)SC1=S)Nc1cccc(C(=O)O)c1`, the inhibition (at 20 µM) was 32.4% (inactive).
As to `COc1ccc(-c2csc(/C(C#N)=C\c3ccc(O)c([N+](=O)[O-])c3)n2)cc1OC`, the inhibition (at 20 µM) was 62.9% (inactive) and the inhibition under setting [1] came to 9.1%.
With `O=[N+]([O-])c1nn(-c2ccc3c(c2)OCCO3)n(O)c1=NCc1ccc(F)cc1Cl`, under “at 20 µM”, the inhibition was 51.7% (active).
As for `COC(=O)c1cc(C(=O)c2ccc(Cl)cc2)n2c(=O)/c(=C\N(C)C)sc12`, the inhibition runs as follows: (at 20 µM) 97.1% (active); under setting [1], 68.7%.
On to `CCN(CC)S(=O)(=O)c1ccc(C(=O)OCCN2C(=O)c3cccc4c(N5CCOCC5)ccc(c34)C2=O)cc1`, for which, for the setting “at 20 µM”, the inhibition was 150% (inactive).
On the same count and under the same terms, for `O=c1cc(C(F)(F)F)nc(-c2cccnc2)[nH]1` the value was -1.2% (inactive); for `Cc1ccc(N(CC(=O)NCc2ccccc2Cl)S(=O)(=O)c2cccs2)cc1`, 0.6% (inactive).
For `O=C(Nc1ccccc1)c1ccc(NCCc2ccccc2)c([N+](=O)[O-])c1`, for the setting “at 20 µM”, the inhibition was 147% (inactive).
Regarding `O=C(NCC1(c2ccccc2)CCCC1)c1cccc(Br)c1`, the inhibition (at 20 µM) is -2.2% (inactive).
`S=C1NC(c2ccccc2)=CC(c2ccccc2)N1` (configuration not stated): the inhibition (at 20 µM) was -0.8% (inactive).
Regarding `CC(C)(C)c1ccc(NC(=S)NCCc2ccccn2)cc1`, for the setting “at 20 µM”, the inhibition is -0.5% (inactive).
Regarding `COC(=O)c1ccc(=O)c2nc3/c(=C/O)c(O)cc(=O)c3[nH]c12`, the inhibition (at 20 µM) was 56.3% (active).
On the same count and under the same terms, the figure for `CC(C)(C)NC(=O)NC(=O)COC(=O)c1ccco1` is 1.7% (inactive).
`CCS(=O)(=O)C1=NN2C(=N)/C(=C\c3ccc(OC(=O)c4ccco4)cc3)C(=O)N=C2S1`: the inhibition (at 20 µM) is 39.2% (inactive).
Consider `COc1ccc(C(=O)N/N=C(\C)c2ccc3c(c2)C2C=CCC2C(c2ccccc2)N3)cc1` (configuration not stated), for which the inhibition (at 20 µM) is 16.5% (inactive).
`Cc1cccc(Nc2nc(C)cc(C)n2)c1`: for the setting “at 20 µM”, the inhibition was 1.1% (inactive).
Regarding `O=C(CS(=O)(=O)Cc1ccccc1)N1CCN(c2cccc(C(F)(F)F)c2)CC1`, the inhibition (at 20 µM) was 4.6% (inactive).
With `CC1CCc2c(sc(Nc3nc4c(F)cccc4s3)c2C(N)=O)C1` (configuration not stated), for the setting “at 20 µM”, the inhibition is 58.8% (active).
On to `Cc1cccc(Nc2nnc(SCC(=O)NCc3cccs3)s2)c1`, for which, under “at 20 µM”, the inhibition is -0.3% (inactive).
The same measure, in the same setting: the figure for `CCCCC[C@H](O)/C=C/[C@@H]1[C@@H](C/C=C\CCCC(=O)O)[C@H]2CO[C@@H]1C2` is 3.4% (inactive); for `Cc1ccc(C(=O)/C=C/c2c[nH]c3ccccc23)cc1` it is 2.2% (inactive).
In the case of `Cn1c(CCN2CCCCC2)nc2cc(NC(=O)NC3CCCCC3)ccc21`, the inhibition reads like this: (at 20 µM) 53.5% (inactive); under setting [1], 1.9%.
With `O=C(O)c1cccc(-c2ccc(/C=c3/sc4nc5ccccc5n4c3=O)o2)c1`, the inhibition (at 20 µM) was 78% (active).
In the case of `COc1cc(C(=O)Oc2cc(C)[nH]c(=O)c2[N+](=O)[O-])cc(OC)c1OC`, for the setting “at 20 µM”, the inhibition was 0.4% (inactive).
`CCOc1ccc2nc(NC(=O)C34CC5CC(CC(NC(C)=O)(C5)C3)C4)sc2c1`: the inhibition (at 20 µM) is -1.2% (inactive).

Values taken from PubChem BioAssay AID1986 (Sanford-Burnham Center for Chemical Genomics, 2009).
